This is an account of results in PubChem BioAssay AID504465 (National Center for Advancing Translational Sciences (NCATS), 2011).

Hit rate of the full screen: of about 2,100 compounds, about 210 (10%) were called active. About 53% were inconclusive and are not listed. Calls follow the shape of the dose curve; as a rule, active = well fitted inhibition curve with a large enough effect; inconclusive = small, poorly fitted or top-dose-only effect, or effect the other way; inactive = no such curve, though single readings can be large or run the other way. This is one part of the list. Where a call stands in place of a potency, no number is given.
Potency is read from the fitted curve at half-maximal effect.

This test in a line: IN Cell qHTS Assay for Inhibitors of the mTORC1 Signaling Pathway in MEF (Tsc2-/-, p53-/-) Cells: Sytravon. Also: nearly all actives have a fitted effect of over 60% in size. To be noted: phospho-rpS6 immunofluorescence, 24 h; series mostly up to 38.3 µM. In short, it runs like this:
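Tsc2-/-, p53-/- MEFs (empty-vector) treated with compound 24 h at 37 degree Celsius, then fixed and stained for phospho-rpS6 Ser235/236 (Alexa-488) plus Hoechst. Reported as % positive cells, thresholds set against 7.5 nM rapamycin and DMSO wells.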
Background: qHTS replaces the single test concentration by a dilution series.
Consider `COc1ccccc1NC(=O)C1=C(C)Nc2nc(-c3ccco3)nn2C1c1cccc(C)c1` (stereo not drawn), for which the Potency entry was “inactive”. The result for `CCN(CC)S(=O)(=O)c1ccc2oc(C(=O)NCc3ccccc3OC)c(C)c2c1` reads “inactive”; that for `Cc1ccc(N2CC(C(=O)NCCS(=O)(=O)N3CCN(c4ccccc4F)CC3)CC2=O)cc1` (stereo not drawn), “inactive”. The entry for `Cc1cccc(C(CC(=O)NCC2(c3ccccc3)CCCC2)c2ccccc2)c1O` (stereo not drawn) is “inactive”; for `CCOc1cc(C2C(C(=O)OC)=C(C)NC3=C2C(=O)c2ccccc23)cc(Br)c1OCC` (stereo not drawn) it is “inactive”. The result for `Cc1ccc(F)cc1NC(=O)CSc1nc(-c2cccs2)cc(C(F)(F)F)n1` reads 11.7 µM (active); that for `Cc1nn(-c2ccc(N3CCOCC3)nn2)c(C)c1CCC(=O)NCc1ccccc1F`, “inactive”; that for `CCSc1oc(-c2ccc(F)cc2)nc1S(=O)(=O)c1ccc(C)cc1`, “inactive”. Turning to `Cc1ccccc1Cn1cc(NC(=O)c2cc(-c3ccc(Cl)cc3)on2)cn1`, the Potency result is “inactive”. For the compound `COc1ccccc1CN1COc2ccc3c(oc(=O)c4ccccc43)c2C1`, the Potency result is “inactive”.

On to `Cc1cccc(N2CCN(C(=O)Cn3c(=O)c4cccn4c4ccc(F)cc43)CC2C)c1` (stereo not drawn), for which the Potency result is “inactive”. Consider `CC(Sc1nc2c([nH]c3ccccc32)c(=O)n1-c1ccccc1)c1ccccc1` (stereo not drawn), for which the Potency entry is “inactive”. In the case of `O=S(=O)(NCC(c1ccco1)S(=O)(=O)c1ccccc1)c1cc(F)ccc1F` (stereo not drawn), the Potency entry is “inactive”.

With `CC(C(=O)NCc1cccc(Br)c1)n1ncn2cccc2c1=O` (stereo not drawn), the Potency was 1.47 µM (active). The result for `COc1ccc(NC(=O)CSCc2cnn(-c3ccccc3)c2-n2cccc2)cc1` reads “inactive”; that for `COc1ccc(CC(=O)Nc2sc3c(c2C(=O)Nc2cccc(C)c2)CCCCC3)cc1`, 11.7 µM (active); that for `Cc1ccc(NC(=O)CSc2nc(-c3cccs3)cc(C(F)(F)F)n2)cc1C`, “inactive”. The result for `CCOc1ccc(NC(=O)Cn2c(=O)n(CCCCCC(=O)NCc3ccccc3)c(=O)c3sccc32)cc1` reads “inactive”; that for `CCOC(=O)c1cnc2ccc(C)cc2c1Nc1ccc(OCc2ccccc2Cl)cc1`, “inactive”; that for `O=C(CSc1cn(CCNC(=O)c2ccccc2F)c2ccccc12)Nc1ccc(F)cc1`, “inactive”. The entry for `CC(=O)c1ccc(N2CCN(S(=O)(=O)c3ccc(-c4coc(C)n4)cc3)CC2)cc1` is “inactive”. Regarding `CCN(CC)CCCNc1cc(-c2ccccc2)nc(C)n1`, the Potency entry is “inactive”. With `COc1ccc(NC(=O)CCn2cnc3onc(-c4ccc(F)cc4)c3c2=O)cc1OC`, the Potency entry is “inactive”. The figure for `O=C(Nc1cccs1)Nc1cc(C(F)(F)F)ccc1Cl` is 9.27 µM (active). The result for `CC(C)(C)c1ccc(Oc2nc3ccccn3c(=O)c2/C=C(\C#N)c2nc3ccccc3[nH]2)cc1` reads “inactive”. The result for `COc1ccc(CCCc2nnc(SCC(=O)Nc3cccc(F)c3C)o2)cc1` reads “inactive”; that for `COc1ccc(N(Cc2ccccc2)C(=O)c2nc(S(C)(=O)=O)ncc2Cl)cc1`, 2.33 µM (active).

For `CCCCS(=O)(=O)c1oc(-c2cccs2)nc1S(=O)(=O)c1ccc(F)cc1`, the Potency is 3.69 µM (active). The entry for `COc1ccc(Oc2nc3c(C)cccn3c(=O)c2/C=C(\C#N)c2nc3ccccc3[nH]2)cc1` is “inactive”; for `COc1cc(C(=O)CC2(O)C(=O)N(Cc3ccccc3Cl)c3ccccc32)cc(OC)c1OC` (stereo not drawn) it is 0.147 µM (active); for `COc1ccc(-c2nc(SCC(=O)NCc3ccccc3Cl)n[nH]2)cc1` it is “inactive”. The entry for `Cc1cccc(-c2nc3cc(NC(=O)Cc4ccc(Cl)cc4)ccc3o2)c1` is “inactive”; for `Nc1c(C(=O)Nc2ccccc2F)sc2nc3c(cc12)CCCCCC3` it is “inactive”; for `Cc1cccc(CS(=O)(=O)c2ncc(Cl)c(C(=O)NCc3ccccc3)n2)c1` it is 18.5 µM (active). As to `O=C(CCS(=O)(=O)c1nc(-c2cccs2)cc(C(F)(F)F)n1)Nc1cc(Br)ccc1O`, the Potency was 7.36 µM (active). The result for `O=S(=O)(NCC(c1ccco1)S(=O)(=O)c1cccs1)c1ccc(Cl)cc1` (stereo not drawn) reads “inactive”.

For `COc1ccc(C)cc1Nc1c2c(nc3ccccc13)CCC2`, the Potency was 7.36 µM (active).

Consider `Cc1cccc(CN2C(=O)c3ccccc3Sc3ccc(C(=O)NC4CCCCC4)cc32)c1`, for which the Potency entry is “inactive”.

Consider `COC(=O)c1c(-c2ccc(Cl)cc2)noc1N1CCN(c2cccc(C(F)(F)F)c2)CC1`, for which the Potency result was “inactive”. The result for `COc1ccc(-c2ccc3c(N)c(C(=O)Nc4cccc(C)c4)sc3n2)cc1` reads 13.1 µM (active). The result for `CCOC(=O)c1c(C)[nH]c(CCC(=O)NCCCN2CCN(c3cc(C)ccc3C)CC2)c1C` reads 11.7 µM (active); that for `CC(C)S(=O)(=O)c1oc(-c2cccs2)nc1S(=O)(=O)c1ccc(F)cc1`, 0.927 µM (active); that for `CCOC(=O)c1c(NC(=O)c2ccc(S(=O)(=O)N3CCCC(C)C3)cc2)sc2c1CC(C)(C)NC2(C)C` (stereo not drawn), “inactive”. The result for `Cc1ccc(-c2nc(S(=O)(=O)c3ccc(C)cc3)c(N3CCN(c4ccccc4)CC3)o2)cc1` reads “inactive”. Take `CC(C)c1ccc(NC(=O)c2ccc(F)c(S(=O)(=O)N3CCN(c4ccccc4F)CC3)c2)cc1`: the Potency entry is “inactive”. As to `CCCCc1ccc(NC(=O)c2ccc3c(c2)CCN3S(=O)(=O)c2ccccc2)cc1`, the Potency result was “inactive”.

In the case of `COc1cc(Cl)c(C)cc1Nc1c2c(nc3ccccc13)CCC2`, the Potency result is “inactive”. The result for `COc1ccccc1Nc1nn2c(=O)c3ccc(C(=O)NCCC4=CCCCC4)cc3nc2s1` reads “inactive”; that for `COc1ccccc1C(=O)Nc1sc(Nc2ccccc2)nc1C(N)=O`, 18.5 µM (active); that for `Cc1cc2c(cc1C)NC(CC(=O)Nc1ccccc1)C(=O)N2` (stereo not drawn), “inactive”. The entry for `COc1ccccc1CNS(=O)(=O)c1cc(C(=O)Nc2cccc(C(F)(F)F)c2)ccc1F` is “inactive”; for `CCOC(=O)c1c(C)[nH]c(CCC(=O)Nc2cc(C)cc(C)c2)c1C` it is “inactive”. Turning to `O=C(Nc1ccc(Br)cc1)c1cc(S(=O)(=O)N2CCc3ccccc32)ccc1F`, the Potency entry is “inactive”. The result for `CCOc1ccc(CN2C(=O)c3ccccc3Sc3ccc(C(=O)O)cc32)cc1` reads “inactive”; that for `COc1ccc(-c2nc(SCC(=O)Nc3ccc4c(c3)OCO4)c(-c3ccc(OC)cc3)[nH]2)cc1`, “inactive”; that for `O=C(CSc1nc(-c2ccccc2)[nH]c1-c1ccccc1)Nc1ccc2c(c1)OCO2`, “inactive”.

`CCOCCc1nn2c(=O)cc(COC(=O)c3ccc(NC(=O)c4cccs4)cc3)nc2s1`: the Potency entry was “inactive”. As for `CCCCN(C)CC(O)Cn1cc(/C=C/C(=O)c2ccc(Br)cc2)c2ccccc21` (stereo not drawn), the Potency entry is “inactive”.
